Results as given in PubChem BioAssay (Tox21).
Inconclusive results are not listed. Calls of active or inactive are those of the source. Calls follow the shape of the full dose curve.

assay: qHTS assay to identify small molecule agonists of the hypoxia (HIF-1) signaling pathway - cell viability counter screen (AID 1224844); details: HRE-bla ME-180 viability, CellTiter-Glo luminescence, 17 h; series mostly up to 76.8 µM; activity change, negative = cytotoxicity: at the top concentration; also: nearly all actives have a fitted effect of over 50% in size
Source text: National Center for Advancing Translational Sciences [NCATS]
NIH Chemical Genomics Center [NCGC]
U.S. Environmental Protection Agency [EPA]
National Institutes of Environmental Health Sciences [NIEHS]
National Toxicology Program [NTP]
U.S. Food and Drug Administration [FDA]
Hypoxia-inducible factor-1 (HIF-1) is the major hypoxia-regulated transcription factor that controls cellular responses to low oxygen concentration. HIF-1 is composed of two subunits: hypoxia responsive HIF-1-alpha and constitutively expressed HIF-1-beta, which is also known as aryl hydrocarbon receptor nuclear translocator. During hypoxic conditions, HIF-1-alpha heterodimerizes with HIF-1-beta and translocates into the nucleus where the HIF-1 complex binds to the hypoxia-response element (HRE) and activates expression of target genes such as VEGF (vascular endothelial growth factor). The HIF-1 pathway is essential to normal growth and development, and is involved in the pathophysiology of cancer, inflammation, and ischemia.
Using a beta-lactamase reporter-gene under control of the hypoxia response element, a cell-based assay [CellSensor(TM) HRE-bla ME-180 from Life Technologies, Carlsbad, CA] was used to measure hypoxia-induced signaling. Tox21 10K library compounds were measured for their ability to induce the reporter gene activity. The cytotoxicity of the Tox21 compound library against HRE-bla ME-180 cell line was tested in parallel by measuring cell viability using CellTiter-Glo assay (Promega, Madison, WI) in the same assay wells.
Tox21 Assay Protocol Summary:
HRE-bla ME-180 cells were dispensed at 2,000 cells per well in 6 uL of assay medium containing 0.5% dialyzed FBS into black wall/clear-bottom 1536-well plates using a Multidrop Combi (Thermo Scientific, Waltham, MA) dispenser. After the assay plates were incubated at 37C and 5% CO2 for 5 hrs, 23 nL of compounds dissolved in DMSO, positive controls or DMSO only was transferred to each well of the assay plate using a Pintool station (Kalypsys, San Diego, CA). The assay plates were incubated at 37C and 5% CO2 for 17 hrs. One uL of LiveBLAzerTM B/G FRET substrate (CCF4-AM) (Life Technologies) was added to each well using a Flying Reagent Dispenser (FRD, Aurora Discovery, San Diego, CA). After 2 hr incubation at room temperature, fluorescence intensity (405 nm excitation, 460 nm and 530 nm emissions) was measured using an Envision plate reader (PerkinElmer, Shelton, CT). For cytotoxicity, 4 ul/well of CellTiter-Glo reagent was added into the assay plates using an FRD. After 30 min incubation at room temperature, the luminescence intensity was measured using a ViewLux plate reader (PerkinElmer).
% is scaled to controls: 0 for no effect and ±100 for the full control effect; potency is read from the fitted curve at half-maximal effect.

Row | Compound | activity change, negative = cytotoxicity | Potency
1 | CCCCN1C[C@H](O)[C@@H](O)[C@H](O)[C@H]1CO | 1.26% [at 35.3 µM] (inactive) | 
2 | O=c1oc2c(O)c(O)cc3c(=O)oc4c(O)c(O)cc1c4c23 | 0.799% [at 15.8 µM] (inactive) | 
3 | C=CC(C)(O)CC/C=C(\C)CCC=C(C)C (stereo not given) | -15.6% (inactive) | 
4 | O=[N+]([O-])c1nccn1CO[C@@H](CO)[C@H](O)CO | -4.19% [at 35.3 µM] (inactive) | 
5 | CC(C)C1=CC2=CC[C@@H]3[C@](C)(CCC[C@@]3(C)C(=O)O)[C@H]2CC1 |  | 43.6 µM (active)
6 | CCCNC(C)(C)COC(=O)c1ccccc1 | 1.54% [at 35.3 µM] (inactive) | 
7 | C=O | -32.8% (inactive) | 
8 | CC(C)S | 5.23% (inactive) | 
9 | CC[C@H]1CC[C@H](NCc2cc3c(cc2OC)[C@H]2C[C@H]2C(=O)N3C)[C@H](c2ccccc2)N1 | 10.7% (inactive) | 
10 | Cc1ccc([N+](=O)[O-])cc1Cl | 11.1% (inactive) | 
11 | O=C(Cl)c1cccc([N+](=O)[O-])c1 | -7.3% (inactive) | 
12 | CC(CNC1CCCCC1)OC(=O)c1ccccc1 (stereo not given) | 3.92% [at 35.3 µM] (inactive) | 
13 | CCN(CCCc1ccccc1)CCCc1ccccc1 | -23.4% [at 35.3 µM] (inactive) | 
14 | O=C(O[C@@H](C(=O)O)[C@@H](OC(=O)c1ccccc1)C(=O)O)c1ccccc1 | 7.49% (inactive) | 
15 | COC(=O)N[C@H](C(=O)N[C@@H](Cc1ccccc1)[C@@H](O)CN(Cc1ccc(-c2ccccn2)cc1)NC(=O)[C@@H](NC(=O)OC)C(C)(C)C)C(C)(C)C | -1.58% [at 35.3 µM] (inactive) | 
16 | FC(F)(F)c1ccccc1 | -1.3% (inactive) | 
17 | Cc1c(C(=O)NCCO)[n+](=O)c2ccccc2n1[O-] | 1.06% [at 35.3 µM] (inactive) | 
18 | CCCCC1CCC(=O)O1 (stereo not given) | 1.5% (inactive) | 
19 | C/C(=N\O)[C@@H](C)NCC(C)(C)CN[C@H](C)/C(C)=N/O | 1.29% [at 35.3 µM] (inactive) | 
20 | N#Cc1ccc(C(c2ccc(C#N)cc2)n2cncn2)cc1 | -3.83% [at 35.3 µM] (inactive) | 

Row | Compound | activity change, negative = cytotoxicity | Potency
21 | O=C1CCN(c2ccccc2)N1 | -18.5% (inactive) | 
22 | CC1=C(CC(=O)O)c2cc(F)ccc2/C1=C\c1ccc(S(C)(=O)=O)cc1 | 0.65% [at 35.3 µM] (inactive) | 
23 | OCCN1CCN(CCO)CC1 | 3.2% (inactive) | 
24 | O=C(O)CN(CCN(CC(=O)O)CC(=O)O)CCN(CC(=O)O)CC(=O)O | -7.94% [at 15.8 µM] (inactive) | 
25 | COc1nc(C)nc(NC(=O)NS(=O)(=O)c2ccccc2OCCCl)n1 | -4.42% (inactive) | 
26 | CCCCCCOc1ccc(N)cc1 | -4.5% (inactive) | 
27 | CCOc1ccc2nc(N)sc2c1 | 1.99% (inactive) | 
28 | CCCCCOc1ccc(C2SC(=O)NC2=O)cc1OCC (stereo not given) | -13% [at 35.3 µM] (inactive) | 
29 | CN1CCN(C2=Nc3cc(F)ccc3Cc3ccccc32)CC1 | 1.81% [at 35.3 µM] (inactive) | 
30 | CCCCC(=O)O[C@]1(C(=O)CO)[C@H](C)C[C@H]2[C@@H]3CCC4=CC(=O)C=C[C@]4(C)[C@@]3(F)[C@@H](O)C[C@@]21C | -12.3% [at 35.3 µM] (inactive) | 
31 | O=C1CCC(C2CCCCC2)CC1 | -10.7% (inactive) | 
32 | CCCC(CCC)(C(=O)OCC)C(=O)OCC | 3.75% [at 35.3 µM] (inactive) | 
33 | CCOC(=O)c1ccccc1O | -2.5% [at 35.3 µM] (inactive) | 
34 | Cc1cc(S(=O)(=O)O)c(N)cc1Cl | 0.249% (inactive) | 
35 | CN(C)CCOc1ccccc1Cc1ccccc1 | -2.87% [at 35.3 µM] (inactive) | 
36 | Cc1nnc(SCC2=C(C(=O)O)N3C(=O)[C@@H](NC(=O)Cn4cnnn4)[C@H]3SC2)s1 | -0.903% [at 35.3 µM] (inactive) | 
37 | C=CCCCCCCCCO | -13.1% (inactive) | 
38 | Cc1cc2nc(N)sc2cc1C | -13.7% (inactive) | 
39 | CC(C)C[C@H](NC(=O)OCC1c2ccccc2-c2ccccc21)C(=O)O | -15.6% (inactive) | 
40 | CC(C)CC(=O)OCc1ccccc1 | -0.658% (inactive) | 
